Screens deposited in PubChem by National Center for Advancing Translational Sciences (NCATS).
Rows were chosen to be rich in hits. Some 3.6% of all compounds tested hit in one or more screens of this group.
Sm TGR block: qHTS Assay for the Inhibitors of Schistosoma Mansoni Peroxiredoxins; Schistosoma mansoni thioredoxin glutathione reductase (TGR), Q962Y6; purified TGR, DTNB reduction, TNB absorbance 405 nm; Potency, µM (doses to about 114 µM), without a hit: at the top dose activity change, negative = inhibition, actives largely listed as inhibitors; 360,000 compounds, 3% hits; also: nearly all actives have a fitted effect of over 60% in size
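TGR 20 nM + NADPH 100 uM (dispensed conc.), cpd preinc 15 min RT; start with NADPH (500 uM addition) then DTNB (15 mM addition). Kinetic TNB absorbance, 405 nm filter. Four-parameter Hill fit across titration.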
AmpC no deterg: qHTS Inhibitors of AmpC Beta-Lactamase (assay without detergent) | Potency, µM (doses to about 57.1 µM), for inactives: at the top dose activity change, negative = inhibition, actives largely listed as inhibitors | AID 485341, 2010 | AmpC nitrocefin hydrolysis, absorbance 480 nm, 0.0001% Triton | 330,000 compounds, 0.52% hits;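 also: plate controls were no compound for no effect and no enzyme for full effect; nearly all actives have a fitted effect of over 20% in size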
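AmpC (5.3 nM in the dispensed reagent) in 20 mM phosphate pH 7.0 with 0.01% (detergent screen) or 0.0001% Triton X-100 was preincubated with compounds for 15 min at room temperature. Nitrocefin was then added from an 800 uM solution, and hydrolysis was followed at 480 nm.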
Giardia FBPA inh-1: qHTS Assay for Inhibitors of Fructose-1,6-bisphosphate Aldolase from Giardia Lamblia. A8B2U2. purified Giardia FBPA. Potency, µM (highest dose often 59.6 µM), without a hit: at the top dose activity, negative = inhibition, hits mostly inhibitors. 290,000 compounds, 0.71% hits. AID 2451, 2010; also: nearly all actives have a fitted effect of over 55% in size
Target sequence (A8B2U2 whole entry, looked up): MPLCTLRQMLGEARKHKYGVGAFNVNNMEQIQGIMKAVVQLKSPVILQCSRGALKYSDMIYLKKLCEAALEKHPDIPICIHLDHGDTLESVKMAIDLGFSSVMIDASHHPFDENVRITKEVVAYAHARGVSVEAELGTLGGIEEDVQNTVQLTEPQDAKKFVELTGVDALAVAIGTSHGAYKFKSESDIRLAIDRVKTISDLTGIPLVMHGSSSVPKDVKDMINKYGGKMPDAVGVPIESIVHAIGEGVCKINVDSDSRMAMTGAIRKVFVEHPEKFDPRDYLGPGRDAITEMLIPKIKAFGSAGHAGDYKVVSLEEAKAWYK
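40 nM FBPA preincubated 10 min at RT with compound (up to 57.5 uM final), then substrate plus GAPDH/TPI/NAD/arsenate coupling and diaphorase/resazurin added. Fluorescence read after 20 min at RT, 525/598 nm.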
AmpC inh detg: qHTS Inhibitors of AmpC Beta-Lactamase (assay with detergent). P00811. AmpC hydrolysis of nitrocefin, absorbance 480 nm, 0.01% Triton. Potency, µM (highest dose often 114 µM), inactives show at the highest dose activity change, negative = inhibition, usual class: inhibitors. 370,000 compounds, 0.041% hits. AID 485294, 2010;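 also: 0% = no-compound wells and -100% = no-enzyme wells; nearly all actives have a fitted effect of over 25% in size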
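20 mM phosphate pH 7.0 + 0.01% (detergent screen) or 0.0001% Triton X-100; 5.3 nM AmpC reagent; cpd preinc 15 min RT; nitrocefin (800 uM stock) to start; A480 q20 s × 4 min; Activity was normalised to no-enzyme and no-compound control wells.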
Giardia growth: qHTS Assay for Inhibitors of Fructose-1,6-bisphosphate Aldolase from Giardia Lamblia: Giardia lamblia growth inhibition | shares compounds with Giardia FBPA inh-1 | Giardia lamblia trophozoite growth inhibition | Potency, µM (doses to about 57.5 µM), without a hit: top-dose activity change, negative = inhibition, actives largely listed as inhibitors | 1,500 compounds, 5% hits;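 also: trophozoites exposed to compound for 48 h at 37 °C; nearly all actives have a fitted effect of over 70% in size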
Mammalian tox: qHTS Assay for Inhibitors of Fructose-1,6-bisphosphate Aldolase from Giardia Lamblia: Mammalian cellular toxicity | mammalian cell viability counter-screen, qHTS | 1,500 compounds, 4% hits | Potency, µM (top dose mostly 57.5 µM), for the others: at the highest dose viability change, negative = toxicity, most hits filed as inhibitors | AID 2786, 2010 | shares compounds with Giardia FBPA inh-1;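 also: Chinese hamster ovary cells used as mammalian cytotoxicity surrogate; viability measured as cellular ATP by luminescence; compound exposure lasted 48 h before reading; nearly all actives have a fitted effect of over 60% in size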
Giardia FBPA inh-2: qHTS Assay for Inhibitors of Fructose-1,6-bisphosphate Aldolase from Giardia Lamblia: Primary screen confirmation; Potency, µM (series often up to 57.5 µM), inactives show at the highest dose activity change, negative = inhibition, actives largely listed as inhibitors; 1,500 compounds, 5% hits; AID 2787, 2010; shares compounds with Giardia FBPA inh-1; purified Giardia aldolase enzyme activity, qHTS; also: nearly all actives have a fitted effect of over 45% in size
Rabbit aldolase: qHTS Assay for Inhibitors of Fructose-1,6-bisphosphate Aldolase from Giardia Lamblia: Rabbit FBPA Selectivity. shares compounds with Giardia FBPA inh-1. Rabbit muscle FBPA enzyme inhibition, selectivity counter-screen. 1,500 compounds, 4% hits. Potency, µM (titrated, usually from 57.5 µM), inactives show top-dose activity, negative = inhibition, hits mostly inhibitors; also: nearly all actives have a fitted effect of over 60% in size
GAPDH counter: qHTS Assay for Inhibitors of Fructose-1,6-bisphosphate Aldolase from Giardia Lamblia: Coupling assay counterscreen confirmation; shares compounds with Giardia FBPA inh-1; GAPDH coupling enzyme counterscreen, biochemical, qHTS; Potency, µM (titrated, usually from 57.5 µM), inactives show at the top dose activity change, negative = inhibition, most hits filed as inhibitors; 1,500 compounds, 6% hits; also: nearly all actives have a fitted effect of over 55% in size
* marks the source's active call; other numbers are inactive results; ? = inconclusive; · = no result given; [ ] = another dose, or the depositor's remark. Calls follow the shape of the dose curve; as a rule, active = well fitted curve in the direction sought with a large enough effect; inconclusive = small, poorly fitted or top-dose-only effect, or another doubt; inactive = no such curve, though single readings can be large; an effect the other way counts as inactive or inconclusive. Unless noted, % is scaled to controls: 0 for no effect and ±100 for the full control effect; potency is read from the fitted curve at half-maximal effect.

SMILES | Sm TGR block | AmpC no deterg | Giardia FBPA inh-1 | AmpC inh detg | Giardia growth | Mammalian tox | Giardia FBPA inh-2 | Rabbit aldolase | GAPDH counter
COc1cc(Cl)c(C)cc1NC(=S)NN | -1% | -32% | 20µM* | -5% | ? | 1% | 3% | 3% | 8%
Nc1nc(=S)c2ncn(C3OC(CO)C(O)C3O)c2[nH]1 (stereo unspecified) | -35% | -26% | 6.3µM* | 3% | 3%[10.4 µM] | 2% | 1% | 2% | 1%
COc1ccccc1-c1n[nH]c(=S)n1N | 10% | 6% | 16µM* | -9% | 12% | -10% | 4% | 6% | 8%
Cc1cccc(NC2=C/C(=N/S(=O)(=O)c3cccs3)c3ccccc3C2=O)c1 | -17% | -39% | 0.2µM* | -11% | 16µM* | 20µM* | ? | -15% | 2.5µM*
CC(C)OC(=O)Nc1ccc2c(c1)N(C(=O)N1CCN(C)CC1)c1ccccc1CC2 | 1% | 127% | 16µM* | 4% | 8.9µM* | 1.8µM* | 2% | 9% | 6%
CN(C)c1ccc(-c2ccc(C3C4C=CCCC4(C)C(=O)N3Cc3ccccc3)c(F)c2)cc1 (stereo unspecified) | · | · | -5% | · | · | · | · | · | ·
Cc1cc(=O)[nH]c(N/N=C/C=C/c2ccccc2)n1 | -9% | -18% | ? | -6% | · | · | · | · | ·
CN(C)C(=O)CSc1nnc(-c2ccncc2)n1Cc1ccco1 | 56% | -21% | 4% | 2% | · | · | · | · | ·
CC(C)(C)C(=O)/C(=C/c1ccncc1)n1cncn1 | · | -14% | 3% | 2% | · | · | · | · | ·
CCCN1CCN(CC(=O)Nc2nnc(C)s2)CC1 | 1% | 3% | 7.9µM* | 1% | 26% | 1% | -2% | 13% | 4%
CN(C)S(=O)(=O)c1ccc(NC(=S)NC(=O)c2cccs2)cc1 | ? | -34% | 18µM* | 10% | -9%[10.4 µM] | -17% | 7% | 5% | 11%
CCc1ccc2oc(-c3ccc(NC(=O)c4cccc(Cl)c4Cl)cc3)nc2c1 | 10% | · | · | 15% | · | · | · | · | ·
N#C/C(=C\c1ccc(OCc2ccccc2)cc1)C(N)=O | 2% | -9% | 8% | 3% | · | · | · | · | ·
O=C(c1ccc(Cl)cc1)N1CCOc2ccccc21 | -20% | -15% | 9% | 3% | · | · | · | · | ·
O=C(CN1CCN(Cc2ccc(F)cc2)CC1)Nc1nc2ccccc2s1 | -13% | 72% | 14µM* | -17% | -29% | 1% | 10% | 1% | 14%
COc1cc(NC(C)CCc2ccccc2)cc(OC)c1OC (stereo unspecified) | 0% | -23% | 13µM* | -10% | -10%[10.4 µM] | -25% | ? | ? | ?
C=CCc1c(C)nc2nc(SCC(=O)Nc3ccccc3CC)nn2c1C | 13% | · | · | 5% | · | · | · | · | ·
